Bioassay records deposited in PubChem BioAssay by National Center for Advancing Translational Sciences (NCATS).
Rab9 promoter act: activators of Rab9 promoter; AID 485297; Potency, µM (top dose mostly 9.22 µM), most hits filed as activators; 2.8% of 320,000 active; Huh7 Rab9 promoter-luciferase reporter, luminescence, 24 h; note: nearly all actives have a fitted effect of over 60% in size
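Promoter activation is measured as luciferase luminescence in Huh7 cells stably transfected with a Rab9 promoter–luciferase construct, following 24 h compound exposure at 37 °C and 10 min reagent incubation at ambient temperature.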
FLuc counter: firefly luciferase modulation, counter-screen for miR-21 project. AID 588342. P08659. 6.9% of 360,000 active. Potency, µM (top dose mostly 57.5 µM), usual class: inhibitors. purified FLuc, Km substrates, luminescence inhibition; note: nearly all actives have a fitted effect of over 55% in size
Target sequence (P08659 whole entry, looked up): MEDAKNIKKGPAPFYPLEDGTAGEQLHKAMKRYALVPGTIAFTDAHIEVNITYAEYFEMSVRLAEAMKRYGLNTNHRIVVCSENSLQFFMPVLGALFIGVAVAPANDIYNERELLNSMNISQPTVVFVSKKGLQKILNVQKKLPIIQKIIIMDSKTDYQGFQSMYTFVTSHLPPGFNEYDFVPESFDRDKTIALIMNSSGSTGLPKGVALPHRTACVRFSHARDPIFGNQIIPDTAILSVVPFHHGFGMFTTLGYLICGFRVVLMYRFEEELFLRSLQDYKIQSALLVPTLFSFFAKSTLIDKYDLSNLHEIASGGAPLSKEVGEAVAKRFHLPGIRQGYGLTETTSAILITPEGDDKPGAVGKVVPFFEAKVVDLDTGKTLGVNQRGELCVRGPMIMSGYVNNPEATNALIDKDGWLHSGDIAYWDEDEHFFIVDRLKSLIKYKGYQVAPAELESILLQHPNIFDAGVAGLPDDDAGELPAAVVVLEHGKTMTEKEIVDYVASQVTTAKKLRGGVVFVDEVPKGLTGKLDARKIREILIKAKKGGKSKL
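Purified P. pyralis luciferase, 10 nM final, with Km-level 10 uM D-luciferin and 10 uM ATP in 50 mM Tris acetate pH 7.5, 10 mM Mg acetate, 0.01% Tween-20, 0.05% BSA; 6-point qHTS titration about 60 µM downward; luminescence read.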
NPC1 promoter act: NPC1 promoter activation | Huh7 NPC1 promoter luciferase reporter, 24 h | Potency, µM (doses to about 9.22 µM), usual class: activators | 2.4% of 320,000 active | AID 485313; note: nearly all actives have a fitted effect of over 60% in size
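Luciferase expression driven by the NPC1 promoter was measured in stably transfected Huh7 cells after a 24 h compound incubation, using a luciferase reagent and a luminescence read.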
SMN2 splice up: increases expression of the SMN2 splice variant. Potency, µM (titrated, usually from 46.1 µM), hits mostly activators. 2.8% of 210,000 active. HEK293 SMN2-luciferase splicing reporter, luminescence, 30-36 h. AID 1458; note: nearly all actives have a fitted effect of over 55% in size
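qHTS luciferase splicing reporter: luminescence rises when SMN2 exon 7 is included in transfected HEK293 cells. Compound exposure lasted 30-36 h at 37C, with 4.5 mM final sodium butyrate as control, followed by a ONE-Glo read.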
ELG1 DNA repair: ELG1-dependent DNA repair inhibition; HEK293T ELG1-luciferase reporter, luminescence, 16 h; DNA damage induced by 5-fluorouridine; Potency, µM (highest dose often 46.1 µM), actives largely listed as inhibitors; 2.3% of 330,000 active; note: nearly all actives have a fitted effect of over 55% in size
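Reporter activity after DNA damage by 5-fluorouridine is monitored. Compound-treated cells incubate 16 hr at 37 °C, then ONE-Glo is added for 30 min before luminescence reading.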
ELG1 genotox: genotoxicity induction in ELG1-luciferase HEK293T cells. Potency, µM (top dose mostly 46 µM), usual class: activators. 1.3% of 330,000 active. HEK293T ELG1-luciferase reporter, luminescence, 16 h; note: nearly all actives have a fitted effect of over 60% in size
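Genotoxic stress is detected as increased luminescence from luciferase-tagged ELG1 in HEK293T cells, measured with ONE-Glo after a 16 hr treatment at 37 °C.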
A number is an active result; 0 = inactive; ? = inconclusive; - = not tested or not shown; [ ] = dose if it differs, or a comment. Hits are enriched below; roughly 9.2% of the tested compounds scored in any of these assays. Calls come from the whole dose curve; as a rule, active = well fitted curve in the direction sought with a large enough effect; inconclusive = small, poorly fitted or top-dose-only effect, or another doubt; inactive = no such curve, though single readings can be large; an effect the other way counts as inactive or inconclusive.

SMILES	Rab9 promoter act	FLuc counter	NPC1 promoter act	SMN2 splice up	ELG1 DNA repair	ELG1 genotox
COc1ccccc1N1CCN(/N=C/c2cc(OC)c(O)c(OC)c2)CC1	0	?	0	0	0	0
CC1=CC2=NC(=O)/C(=C\c3cccn3CCOc3cc(C)cc(C)c3)C(=N)N2O1	0	0	0	0	21µM	0
O=C(Nn1c(O)c(C=C2N=c3ccccc3=N2)sc1=S)c1ccccc1	0	6µM	0	0	0	0
COc1cccc(-c2nnc3sc(-c4ccco4)nn23)c1	2.8µM	?	4.5µM	0	?	?
COc1cccc(CNC(=O)c2ccncc2)c1	0	17µM	0	-	0	0
Cc1ccc(-c2nn3cnnc3c3ccccc23)cc1	0	0	0	0	0	0
Cc1c(O)ccc(C(=O)COc2ccc(F)cc2)c1O	5µM	12µM	?	-	?	0
N#Cc1ccc(CS(=O)(=O)c2nc3ccccc3s2)cc1	-	-	-	0	-	-
COc1cc(/C=C2\CC/C(=C\c3cc(OC)c(O)c(OC)c3)C2=O)cc(OC)c1O	0	?	0	0	7.3µM	0
NS(=O)(=O)c1ccc(-c2ccc(/C=N/NC(=O)c3ccccc3O)o2)cc1	0	6.75µM	0	-	0	0
C=CCn1c(-c2ccc(C)cc2)nc2ccccc21	0	11µM	0	0	?	?
COc1ccc(NC(=O)c2cn(-c3ccccc3)nc2-c2cc3ccccc3o2)cc1	0	8.5µM	0	0	?	0
C=C1C=C(C(F)F)n2ncc(C(=O)NCc3ccccc3Cl)c2N1	-	0	-	-	-	-
CC(C)NC(=O)c1ccc(N(Cc2ccccc2)S(C)(=O)=O)cc1	0	0	0	-	0	0
Cc1ccc(C(=O)Nc2cccc(C(=O)NCc3ccccc3)c2)o1	0	?	0	0	0	0
CCc1c(C#N)sc(C(N)=O)c1CC	0	0	0	-	10µM	0
CCN(C(=O)c1ccccc1F)c1nc(-c2ccc(OC)cc2)cs1	2µM	8.5µM	3.2µM	-	?	?
O=c1nc(Nc2ccc(OCc3ccccc3)cc2)sc2ncccc12	0	0	0	3.55µM	?	0
CCN(CC)CCCNC(=O)c1ccc(Cn2c(SCc3ccccc3)nc3cccnc32)cc1	-	21µM	-	-	-	-
c1coc(-c2nnc(-c3ccc4c(c3)OCO4)o2)c1	?	6.7µM	2µM	18µM	?	8.2µM
COc1ccc(Nc2nc3ccccc3c(=O)s2)c(OC)c1	0	0	0	0	0	0
CCc1nonc1NC(=O)c1oc2ccc(F)cc2c1C	?	0	0	0	?	0
Cc1nc(NC(=O)CCl)sc1C(=O)N(C)C	0	0	0	-	0	0
CCCCN(CCCC)C(=O)CSc1nnc(-c2cc(OC)c(OC)c(OC)c2)o1	0	0	0	0	10µM	0
O=C(N/N=C/c1cc(O)ccc1[N+](=O)[O-])c1ccc2c(c1)OCCO2	2µM	0.6µM	?	-	?	?
SMILES	Rab9 promoter act	FLuc counter	NPC1 promoter act	SMN2 splice up	ELG1 DNA repair	ELG1 genotox
COc1ccc(NC(=O)/C=C/c2ccc(OC(F)F)cc2)cn1	0	12µM	0	-	?	0
Cc1c(C(=S)Nc2ccccc2)cnn1-c1ccc([N+](=O)[O-])cc1	0	0	0	0	?	0
CCOC(=O)CSc1nc(C)c(C(=O)OCC)s1	0	0	0	0	0	0
COc1ccc(CCNC(=O)c2cccs2)cc1OC	0	0	0	0	0	0
COc1ccc(NC(=O)c2sc(SC)nc2N)cc1	?	12µM	?	12.6µM	?	18.4µM
COc1ccc(-c2cc(N3C(=O)Nc4ccccc4N3O)n[nH]2)cc1	0	11µM	0	?	0	0
Cc1ccc(C(=O)Nc2cccc(S(=O)(=O)N3CCCCC3)c2)cc1[N+](=O)[O-]	0	0	0	-	11µM	0
CCN1CCN(C(=O)c2cc3cc([N+](=O)[O-])ccc3oc2=O)CC1	0	0	0	0	0	0
COC(=O)/C(=C1/Oc2cc(C)oc(=O)c2S1)C(F)(F)F	0	0	0	0	?	0
CCN(CC)C(=O)[C@H]1CC(CC(=O)NCc2ccco2)C(=O)N2CCc3c([nH]c4ccc(OC)cc34)[C@]12C (stereo partly drawn)	-	-	-	-	0	0
Cc1ccccc1NC(=O)C1Cc2ccccc2CN1C(=O)c1ccco1 (stereo not drawn)	?	?	2.8µM	-	?	23µM
CC(C)CCN(CCC(C)C)C(CO)(CO)CO	0	0	0	-	0	0
CCOC(=O)c1c(NC(=O)C2=C(C)NC(=S)NC2c2ccccc2C(F)(F)F)sc(C)c1C (stereo not drawn)	0	0	0	0	23µM	0
Cc1noc(C(=O)Nc2ccc(F)cc2F)c1Cl	0	0	0	-	0	0
CCCn1c(NCc2ccco2)nc2ccccc21	0	0	0	?	0	0
C/C(=N/NC(=O)CNC(=O)c1ccccn1)c1cccc([N+](=O)[O-])c1	0	0	0	0	0	0
O=C(c1cnccn1)N1CCC2(CC1)CN(c1ccncc1)C2	-	-	-	0	-	-
Cc1nc2c(n1C1CCCCC1)C(=O)c1ccccc1C2=O	0	0	0	?	0	0
O=C(O)c1ccc(C(=O)Nc2cccc3ccccc23)c(C(=O)O)c1	0	0	0	0[9.22 µM]	0	0
O=C(N/N=C/c1cc(Cl)c(O)c(Cl)c1)c1cc2c(ccc3ccccc32)o1	0	2.1µM	0	-	0	0
Cc1cccc(-n2c3nc(=O)[nH]c(=O)c-3cc3c(Cl)cccc32)c1C	-	0	-	0	-	-
Cc1cccc(N2CCN(C(=O)c3ccc(CS(=O)(=O)c4ccccc4C)o3)CC2C)c1 (stereo not drawn)	0	0	0	0	9.2µM	0
N.N.N.N.N.N.N.N.N.N.N.N.N.N.O.O.[Ru+4].[Ru+5].[Ru+5]	0	-	0	-	-	-
COc1ccccc1OCCn1cc(/C=N/NC(=O)c2ccncc2)c2ccccc21	0	?	0	-	0	0
Cc1nnc(NC(=O)c2ccc(C)c(S(=O)(=O)N3CCOCC3)c2)s1	-	?	-	0	-	-
SMILES	Rab9 promoter act	FLuc counter	NPC1 promoter act	SMN2 splice up	ELG1 DNA repair	ELG1 genotox
CC1CCCCN1Cc1c(O)ccc2c(=O)c(-c3nc4ccccc4s3)c(N)oc12 (stereo not drawn)	0	12µM	0	0	0	0
CC1CC(C)CN(CCCNC(=O)c2nn(C)c3c2CS(=O)(=O)c2ccccc2-3)C1 (stereo not drawn)	0	0	0	-	0	0
O=C(O)CCSc1nc2ccccc2s1	0	21µM	0	0	0	0
CCOC(=O)c1c(NC(=O)COC(=O)c2cccnc2OCC)sc(C(=O)N(CC)CC)c1C	-	-	-	-	7.3µM	0
Cc1cc(C)n(-c2nc3ccccc3s2)n1	0	21µM	0	-	?	?
CCCCn1c(N)c(N(CCOC)C(=O)c2cc(CC)c(C)s2)c(=O)[nH]c1=O	0	0	0	-	0	0
CCOc1ccc(-c2nc(CSCC(=O)NCc3ccc(C)cc3)c(C)o2)cc1	-	0	-	-	-	-
COc1cccc(-c2nc3ccc([N+](=O)[O-])cc3o2)c1	2.2µM	1.5µM	?	16µM	?	?
